Bioassay records as filed in PubChem BioAssay.
AHR activator – human AHR activation. P35869. AHR-responsive luciferase reporter cells, luminescence. activation, % at 5 µM. hit rate 2.5% among 320,000. AID 2796; in the data active = activation above about 47%;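 also: 0% = vehicle wells and 100% = reference agonist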
AI-2 QS modul – Vibrio harveyi AI-2 quorum sensing modulation | activity change, % at 7.5 µM | Vibrio harveyi JMH597 AI-2 luminescence/OD600 ratio, 9 h; stronger effect = lower value; strain lacks LuxN and CqsS sensors; 0 = neutral-control median | hit rate 0.4% among 300,000; in the data active = activity change below about -75%, passing the limit was not always enough;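 also: luminescence divided by OD600 gain over 9 h not by final OD600 alone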
GRIN3A LBD mod – modulators (binders) of human NR3A ligand-binding domain; Tm shift relative to glycine control, % at 25 µM; AID 1259313; hit rate 2.5% among 340,000; NR3A LBD differential scanning fluorimetry, Tm shift; 0% = protein alone, 100% = glycine-bound protein;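 active = melting temperature shift of at least 10% of the positive control shift, at one fixed dose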
Mot1-301 SUMO – SUMOylation pathway inhibition by Mot1-301 growth rescue | hit rate 1% among 320,000 | S. cerevisiae Mot1-301 growth rescue, ATP luminescence, 38.5C; percent above DMSO median, 100 means doubled | growth rescue, % at 18.8 µM;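 active = every valid replicate shows activation above 250% relative to neutral control wells; inactive = the rest, any valid replicate at or below 250%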;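 also: OY570 slx delta 5 strain wells were the positive control but not used for scaling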
H9c2 protect – myocardial damage modulation in H9c2 cells | H9c2 cardiomyocytes, H2O2 injury protection, ATPLite, 2 h | hit rate 0.63% among 360,000 | protection from H2O2 cell death, % at 20 µM | AID 588492;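 active = compounds giving at least 50% protection of heart cells from peroxide-induced death in the single-dose screen, raw or plate-pattern-corrected value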;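 also: 0% = DMSO wells with peroxide and 100% = DMSO wells without peroxide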
NTR1 ag – agonists of human neurotensin receptor NTR1; P30989; NTR1-U2OS beta-arrestin-GFP spot imaging, agonist mode; activation, % at 20 µM; hit rate 0.17% among 330,000; AID 493036;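 active = activation at or above 40% of the spot to cytoplasm intensity ratio, with at least 20 cells analyzed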;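 also: 0% = DMSO without peptide and 100% = 100 nM NTR1 peptide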
Target sequence (P30989 whole entry, looked up): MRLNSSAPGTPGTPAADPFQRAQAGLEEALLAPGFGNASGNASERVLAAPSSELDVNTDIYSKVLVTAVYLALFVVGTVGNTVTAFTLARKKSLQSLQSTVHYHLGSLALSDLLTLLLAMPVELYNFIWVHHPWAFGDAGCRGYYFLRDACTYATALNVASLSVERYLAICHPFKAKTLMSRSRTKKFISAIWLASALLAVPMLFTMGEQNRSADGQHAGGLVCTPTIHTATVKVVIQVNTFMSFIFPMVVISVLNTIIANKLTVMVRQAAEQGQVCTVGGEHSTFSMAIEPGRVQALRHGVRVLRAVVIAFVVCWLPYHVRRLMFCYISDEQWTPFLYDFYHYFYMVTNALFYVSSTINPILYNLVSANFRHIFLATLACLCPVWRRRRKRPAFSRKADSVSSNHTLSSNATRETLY
Starred values were filed as active, the others as inactive. Sampled rows, rich in hits. Any-hit rate of the full collection: about 6.2%.

For S=C(NCCSCc1ccc(Cl)cc1Cl)Nc1ccccc1 the results were AHR activator -2, AI-2 QS modul 12, GRIN3A LBD mod 17*, Mot1-301 SUMO -8, H9c2 protect -33 and NTR1 ag 10.
CNC(=S)Nc1cc2oc3ccccc3c2cc1OC was read as AI-2 QS modul 19, GRIN3A LBD mod 18*, Mot1-301 SUMO 2, H9c2 protect -2 and NTR1 ag 2.
For O=C(CSCc1c(Cl)cccc1Cl)Nc1ccc2c(c1)OCO2 the results were AHR activator 47*, AI-2 QS modul 21, GRIN3A LBD mod -10, Mot1-301 SUMO 0, H9c2 protect 4 and NTR1 ag -2.
`CCn1ncc(Br)c1C(=O)Nc1cc(C(=O)OC)ccc1C(=O)OC` gave AHR activator 1, AI-2 QS modul 3, GRIN3A LBD mod 1, H9c2 protect 5 and NTR1 ag 0.
Screening COc1cc(OC)c(NC(=O)c2ccccc2F)cc1Cl returned AHR activator 27, AI-2 QS modul 24, GRIN3A LBD mod -1, Mot1-301 SUMO 6, H9c2 protect -1 and NTR1 ag 2.
Screening CS(=O)(=O)Nc1cccc2cccnc12 returned AHR activator 6, GRIN3A LBD mod 10, Mot1-301 SUMO 11, H9c2 protect 13 and NTR1 ag 1.
`CCOC(=O)C[C@@H](C#N)NC(=O)[C@@H]1CCCN1C(=O)[C@@H](NC(=O)c1ccc(N)c(Cl)c1)C(C)(C)C` gave H9c2 protect 14.
C=C(C)CN(CC)C(=O)CSc1nc2ncc(Cl)cc2[nH]1 was read as AHR activator 69*, AI-2 QS modul 16, GRIN3A LBD mod 1, Mot1-301 SUMO 7, H9c2 protect 7 and NTR1 ag 0.
`Cc1nnc(SCC(=O)N/N=C/c2cn(-c3ccccc3)nc2-c2ccccc2)n1-c1ccccc1` gave AHR activator -14, AI-2 QS modul 22, GRIN3A LBD mod -4, Mot1-301 SUMO 12, H9c2 protect 54* and NTR1 ag 8.
COc1ccccc1C(=O)Nc1ccc(OCC(=O)N2CC(C)CC(C)C2)cc1 (stereo not drawn) was read as AHR activator -5, GRIN3A LBD mod 0, Mot1-301 SUMO -1, H9c2 protect -7 and NTR1 ag -1.
Screening CSc1nc2ccc3nc(NC(=O)c4ccc(Cl)s4)sc3c2s1 returned AHR activator 8, AI-2 QS modul 14, GRIN3A LBD mod 21*, Mot1-301 SUMO -15, H9c2 protect -8 and NTR1 ag 3.
For COc1ccccc1C(=O)Nc1ccc(C(=O)/C=C/c2cccs2)cc1 the results were AHR activator 28, AI-2 QS modul 16, GRIN3A LBD mod 11*, Mot1-301 SUMO -11, H9c2 protect -7 and NTR1 ag 6.
C=CCn1c(=N)n(CC(=O)c2ccc(OC)cc2)c2ccccc21 was read as AHR activator 67*, AI-2 QS modul 64, GRIN3A LBD mod 0, Mot1-301 SUMO -12, H9c2 protect -2 and NTR1 ag 0.
For Cc1ccc(/C=C2\SC(=S)N(CCC(=O)NNC(=O)c3cccc(O)c3)C2=O)cc1 the results were AHR activator -3, AI-2 QS modul 24, GRIN3A LBD mod 24*, Mot1-301 SUMO 30, H9c2 protect -15 and NTR1 ag 1.
Screening Cc1cc2nc(/N=C(\N)NC(=O)C(C)C)nc(C)c2cc1C returned AHR activator 41, AI-2 QS modul 21, GRIN3A LBD mod 5, Mot1-301 SUMO 7, H9c2 protect -3 and NTR1 ag 5.
Screening CCCC(=O)Nc1ccc(Br)cn1 returned AHR activator 1, AI-2 QS modul 15, GRIN3A LBD mod 0, H9c2 protect 6 and NTR1 ag 0.
`O=CC(=Cc1ccccc1)c1ccccc1` gave H9c2 protect -2.
COc1cc2c(cc1NC(=S)Nc1cccc(C)c1)oc1ccccc12 was read as AHR activator 84*, AI-2 QS modul 21, GRIN3A LBD mod 26*, Mot1-301 SUMO -7, H9c2 protect -3 and NTR1 ag 5.
CC1CCCN(C(=O)CCc2nnc(-c3ccc4c(c3)OCO4)o2)C1 (stereo not drawn) was read as AHR activator 14, AI-2 QS modul 19, GRIN3A LBD mod 0, Mot1-301 SUMO 6, H9c2 protect -1 and NTR1 ag 0.
For Cc1ccccc1NCC(=O)N/N=C/c1c(C)c(C(=O)c2ccc(Cl)cc2)n2ccccc12 the results were AHR activator 41, AI-2 QS modul -1, GRIN3A LBD mod 12*, Mot1-301 SUMO 10, H9c2 protect -6 and NTR1 ag 8.
`S=C(Nc1ccc(Oc2ccccc2)cc1)NC1CCCC1` gave AHR activator 0, AI-2 QS modul 7, GRIN3A LBD mod 0, Mot1-301 SUMO 40, H9c2 protect -5 and NTR1 ag 4.
`Clc1ccc(N2CCN(c3ccnc(Cl)n3)CC2)cc1` gave AHR activator -7, AI-2 QS modul 11, GRIN3A LBD mod 14*, Mot1-301 SUMO 6, H9c2 protect -3 and NTR1 ag 6.
Screening O=C(c1ccc(-n2cncn2)c([N+](=O)[O-])c1)N1CCN(S(=O)(=O)c2ccc(F)c(F)c2)CC1 returned AHR activator 5, AI-2 QS modul 3, GRIN3A LBD mod 1, Mot1-301 SUMO -3, H9c2 protect 3 and NTR1 ag 1.
N/C(=N\OC(=O)Oc1ccccc1)c1cccc([N+](=O)[O-])c1 was read as AHR activator 4, AI-2 QS modul 26, GRIN3A LBD mod 0, Mot1-301 SUMO 13, H9c2 protect -3 and NTR1 ag 1.
Screening COc1cc(/C=N/n2cnnc2)ccc1OCCOc1ccccc1 returned AHR activator 6, AI-2 QS modul 23, GRIN3A LBD mod -1, Mot1-301 SUMO 0, H9c2 protect 4 and NTR1 ag -1.
O=C(CSc1nc2ccccc2c(=O)[nH]1)c1ccc(O)c(O)c1 was read as AHR activator 9, AI-2 QS modul 34, GRIN3A LBD mod -6, Mot1-301 SUMO 64, H9c2 protect 58* and NTR1 ag 1.
Screening N#Cc1c(Nc2ccccc2)sc(C(=O)C2CC2)c1N returned AHR activator 49*, AI-2 QS modul 7, GRIN3A LBD mod 0, Mot1-301 SUMO 13, H9c2 protect -6 and NTR1 ag 0.
Screening CCOC(=O)c1cc(CC)sc1NC(=O)COC returned AHR activator -1, AI-2 QS modul 11, GRIN3A LBD mod 0, Mot1-301 SUMO 4, H9c2 protect 2 and NTR1 ag 1.
Cc1cc(S(=O)(=O)Nc2ccc(C(=O)NCCN3CCOCC3)cc2)ccc1F was read as H9c2 protect -2.
CCn1cnc2cc(NC(=O)c3ccco3)ccc21 was read as AHR activator 23, AI-2 QS modul 46, GRIN3A LBD mod 0, Mot1-301 SUMO -4, H9c2 protect -14 and NTR1 ag -2.
CCOC(=O)NNc1ccc2nonc2c1[N+](=O)[O-] was read as AHR activator 13, AI-2 QS modul -92*, GRIN3A LBD mod -1, Mot1-301 SUMO 13 and NTR1 ag -1.
